L3MBTL1 block: qHTS Assay for the Inhibitors of L3MBTL1; AlphaScreen L3MBTL1–H3K9me1 peptide binding; Lethal(3)malignant brain tumor-like protein 1 (Homo sapiens), Q9Y468; AID 485360, 2010; 230,000 compounds, 0.66% hits; Potency, µM (doses to about 57.1 µM), hits mostly inhibitors; note: nearly all actives have a fitted effect of over 60% in size
Target sequence (Q9Y468 whole entry, looked up): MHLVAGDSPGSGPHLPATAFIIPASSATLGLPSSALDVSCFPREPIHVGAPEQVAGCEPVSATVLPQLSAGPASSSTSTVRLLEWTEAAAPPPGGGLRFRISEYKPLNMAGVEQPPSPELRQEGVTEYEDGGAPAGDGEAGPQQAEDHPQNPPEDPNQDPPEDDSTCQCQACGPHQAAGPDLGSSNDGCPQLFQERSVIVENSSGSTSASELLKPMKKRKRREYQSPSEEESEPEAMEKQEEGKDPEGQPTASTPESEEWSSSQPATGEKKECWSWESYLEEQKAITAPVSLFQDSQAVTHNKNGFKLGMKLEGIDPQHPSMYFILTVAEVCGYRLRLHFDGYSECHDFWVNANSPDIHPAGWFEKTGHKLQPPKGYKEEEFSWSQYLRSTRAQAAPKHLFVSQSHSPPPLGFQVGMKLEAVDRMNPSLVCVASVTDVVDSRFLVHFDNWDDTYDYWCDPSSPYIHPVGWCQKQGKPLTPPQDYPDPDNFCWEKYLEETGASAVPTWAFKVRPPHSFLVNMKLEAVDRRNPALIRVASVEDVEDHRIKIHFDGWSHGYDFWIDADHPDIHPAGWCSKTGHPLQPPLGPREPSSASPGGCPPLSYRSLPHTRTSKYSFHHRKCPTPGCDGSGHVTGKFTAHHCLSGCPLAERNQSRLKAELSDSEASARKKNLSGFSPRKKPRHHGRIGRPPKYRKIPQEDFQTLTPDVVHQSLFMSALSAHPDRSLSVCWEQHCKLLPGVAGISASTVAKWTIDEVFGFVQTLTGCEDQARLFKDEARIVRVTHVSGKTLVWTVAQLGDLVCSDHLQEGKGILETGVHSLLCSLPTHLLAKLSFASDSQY
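Read-out is AlphaScreen signal from streptavidin donor and nickel chelate acceptor beads (10 ug/mL final each) bridging L3MBTL1 (50 nM) and biotinylated K9-monomethylated H3(1-15) peptide (75 nM), after 30 min compound exposure at room temperature.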
BLM helicase inh: qHTS Assay for Inhibitors of Bloom's syndrome helicase (BLM); RecQ-like DNA helicase BLM (Homo sapiens), P54132; recombinant BLM DNA unwinding, fluorescence dequenching; Potency, µM (top dose mostly 56.1 µM), actives largely listed as inhibitors; 350,000 compounds, 0.2% hits; AID 2528, 2010; note: nearly all actives have a fitted effect of over 35% in size
TDP1 inh: qHTS Assay for Inhibitors of Tyrosyl-DNA Phosphodiesterase (TDP1); Potency, µM (titrated, usually from 130 µM), actives largely listed as inhibitors; 350,000 compounds, 0.28% hits; recombinant TDP1, AlphaScreen DNA substrate cleavage; note: nearly all actives have a fitted effect of over 40% in size
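Tdp1 1 nM final; 15 min RT w/ cpd; substrate 15 nM, 5 min; beads 10 ug/ml, 10 min; AlphaScreen read. Neg ctrl: no enzyme.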
APE1 inh: qHTS Assay for Inhibitors of the Human Apurinic/apyrimidinic Endonuclease 1 (APE1); DNA repair nuclease/redox regulator APEX1 (Homo sapiens), P27695; recombinant APE1, TAMRA/BHQ-2 abasic DNA cleavage fluorescence; Potency, µM (doses to about 65.8 µM), hits mostly inhibitors; 350,000 compounds, 0.35% hits; note: nearly all actives have a fitted effect of over 55% in size
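Readout is kinetic fluorescence (ex 525, em 598 nm) from cleavage of 50 nM TAMRA/BHQ-2 THF abasic duplex by 0.75 nM APE1, compound added 15 min beforehand at RT.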
JMJD2E inh: qHTS Assay for Inhibitors of Human Jumonji Domain Containing 2E (JMJD2E). JMJD2E catalytic domain, FDH-coupled NADH fluorescence (FDH is formaldehyde dehydrogenase). Lysine-specific demethylase 4E (Homo sapiens), B2RXH2. Potency, µM (series often up to 57.1 µM), actives largely listed as inhibitors. AID 2147, 2009. 230,000 compounds, 1.6% hits; active = well fitted inhibition curve with a large enough effect, not every such curve was filed as active; inconclusive = small, poorly fitted or top-dose-only effect, or another doubt; inactive = no such curve, though single readings can be large or run the other way; note: nearly all actives have a fitted effect of over 50% in size
RECQ1 inh: qHTS Assay for Inhibitors of RecQ-Like Dna Helicase 1 (RECQ1); ATP-dependent DNA helicase Q1 (Homo sapiens), P46063; RECQ1 DNA unwinding, red fluorescence kinetic read; Potency, µM (doses to about 57.3 µM), most hits filed as inhibitors; 240,000 compounds, 0.54% hits; AID 2549, 2010; note: nearly all actives have a fitted effect of over 30% in size
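50 nM RECQ1T1 preincubated 15 min with compound in Tris pH 8.0 buffer with MgCl2, DTT, Tween-20 and 2.5 ug/ml poly(dI-dC); started with 200 nM TAMRA/BHQ-2 forked duplex and 2 mM ATP. Unwinding read as fluorescence (525/598 nm), two reads 2 h apart.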
Numbers stand for hits; ! = a repeat was not active; [ ] = another dose, or the depositor's remark. This is one part of a sample in which hits are shown more often than they occur. Unless noted, calls come from the whole dose curve; as a rule, active = well fitted curve in the direction sought with a large enough effect; inconclusive = small, poorly fitted or top-dose-only effect, or another doubt; inactive = no such curve, though single readings can be large; an effect the other way counts as inactive or inconclusive.

Screening COc1ccc(-n2c(Cc3cccn3C)nnc2SCC(=O)N2CCCc3ccccc32)cc1 returned L3MBTL1 block inactive, BLM helicase inh inactive, TDP1 inh inactive, APE1 inh inactive, JMJD2E inh inactive and RECQ1 inh 15.8µM.
For NS(=O)(=O)c1cc(C(=O)NC2CCSc3ccccc32)ccc1Cl (centres undefined) the results were BLM helicase inh 8.9µM, TDP1 inh 1.3µM and APE1 inh 0.12µM.
For S=c1[nH]c2ccccc2s1 the results were BLM helicase inh inactive, TDP1 inh inactive, APE1 inh inactive, JMJD2E inh 20µM and RECQ1 inh inactive.
C=CCn1c(CNc2ccc(C)cc2)nnc1SCC(=O)N/N=C/c1ccc(O)cc1O was read as L3MBTL1 block inactive, BLM helicase inh inactive, TDP1 inh inactive, APE1 inh inactive, JMJD2E inh 16µM and RECQ1 inh inactive.
Screening CN(C)[C@@H]1C(=O)C(C(=O)NCN2CCCC2)=C(O)[C@@]2(O)C(=O)C3=C(O)c4c(O)cccc4[C@@](C)(O)C3C[C@@H]12 (some centres undefined) returned APE1 inh 7.9µM.
CC(C)(C)c1ccc(Nc2nc(C#N)nc(NC3CCCC3)n2)cc1 was read as TDP1 inh inactive.
Cc1cc(=O)oc2cc(OCc3ccc(C(=O)OCC(=O)NC4CCS(=O)(=O)C4)cc3)ccc12 (centres undefined) was read as L3MBTL1 block inactive, BLM helicase inh inactive, TDP1 inh 8.9µM, APE1 inh inconclusive, JMJD2E inh inconclusive and RECQ1 inh inactive.
For O=C(NN1C(=O)CSC1=S)C(=O)NN1C(=O)CSC1=S the results were L3MBTL1 block 0.79µM, BLM helicase inh inactive, APE1 inh 2.2µM, JMJD2E inh 8.9µM and RECQ1 inh 10µM.
Screening O=C(N/N=C/c1c[nH]c2ccccc12)c1cc(-c2ccccc2)n[nH]1 returned L3MBTL1 block inactive, BLM helicase inh inactive, TDP1 inh inactive, APE1 inh inactive, JMJD2E inh inactive and RECQ1 inh 25.1µM.
For CC#CCN1c2ccccc2[C@]23C[C@@H](C(=O)OC)N(S(=O)(=O)c4ccc5c(c4)OCCN5C)C2=NC(C(=O)OC)=C(C(=O)OC)[C@H]13 the results were BLM helicase inh inactive[12.4 µM], TDP1 inh inactive[12.3 µM], APE1 inh inactive[12.4 µM], JMJD2E inh inactive[11.4 µM] and RECQ1 inh inconclusive.
For O=C(Cn1c(=O)n(Cc2nc(-c3ccccc3)no2)c(=O)c2ccccc21)Nc1cccc(C(F)(F)F)c1 the results were BLM helicase inh inactive and TDP1 inh inactive.
Screening Nc1ncc(O)c(N)n1 returned BLM helicase inh inactive, TDP1 inh inactive, APE1 inh inactive and RECQ1 inh inactive.
For Oc1ccc2c(c1)C1CCCC1(N1CCOCC1)O2 (centres undefined) the results were L3MBTL1 block 31.6µM, BLM helicase inh inactive, TDP1 inh inactive, APE1 inh inconclusive, JMJD2E inh 15.8µM and RECQ1 inh inactive.
Screening CC1(C)CC(=O)C(C=Nc2cccnc2/N=C/C2=C(O)CC(C)(C)CC2=O)=C(O)C1 returned BLM helicase inh inactive, TDP1 inh inactive, APE1 inh inactive, JMJD2E inh inactive and RECQ1 inh inactive.
`Cc1cccc(NC2=C/C(=N/S(=O)(=O)c3cccs3)c3ccccc3C2=O)c1` gave L3MBTL1 block 1.6µM, BLM helicase inh inactive, TDP1 inh inactive, APE1 inh inactive, JMJD2E inh inactive and RECQ1 inh inactive.
CCN1CCN(C(c2ccc(C(F)(F)F)cc2)c2ccc3cccnc3c2O)CC1 (centres undefined) was read as BLM helicase inh inactive and APE1 inh inactive.
`CCn1c(C)nnc1SCC(=O)Nc1cccc(Cl)c1` gave L3MBTL1 block inactive, BLM helicase inh inactive and APE1 inh inactive.
For Cc1nn(C)cc1C(=O)NNC(=S)Nc1ccccc1 the results were L3MBTL1 block inactive, BLM helicase inh inactive, TDP1 inh inactive, APE1 inh inactive, JMJD2E inh inactive and RECQ1 inh inactive.
COc1ccc(-c2nnc(NC(=O)c3ccc(S(=O)(=O)N4CCc5ccccc5C4)cc3)o2)cc1 was read as L3MBTL1 block inactive, BLM helicase inh inactive, TDP1 inh inactive, APE1 inh inactive, JMJD2E inh inactive and RECQ1 inh inactive.
CCOc1cc(CNc2ccc(O)cc2)ccc1OCc1ccc(Cl)cc1Cl was read as L3MBTL1 block inconclusive, BLM helicase inh inconclusive, TDP1 inh inactive, APE1 inh inconclusive, JMJD2E inh 4.5µM and RECQ1 inh inactive.
COc1cccc(C(=O)N/N=C(\C)c2ccc(NC(=O)Cc3ccccc3)cc2)c1OC was read as BLM helicase inh inactive, TDP1 inh inactive and APE1 inh inactive.
`O=C(CCCCCNC(=O)c1ccccc1)N/N=C/c1ccco1` gave L3MBTL1 block inactive, BLM helicase inh inactive, TDP1 inh 39.8µM, APE1 inh inconclusive, JMJD2E inh inactive and RECQ1 inh inactive.
For COc1cccc(-c2no[n+]([O-])c2C#N)c1 the results were APE1 inh inactive.
Screening NC(=O)C1CCN(c2nc(-c3cccc4ccccc34)cs2)CC1 returned APE1 inh inactive.
For CC12CCC(C(=O)N/N=C/c3ccc(O)cc3O)(OC1=O)C2(C)C (centres undefined) the results were L3MBTL1 block inactive, BLM helicase inh inactive, TDP1 inh inactive, APE1 inh inactive, JMJD2E inh 25µM and RECQ1 inh inactive.
`O=[N+]([O-])c1ccc(N/N=C/c2ccc(O)c(O)c2O)c(S(=O)(=O)N2CCOCC2)c1` gave L3MBTL1 block inactive, BLM helicase inh inactive, TDP1 inh inactive, APE1 inh inconclusive, JMJD2E inh 7.9µM and RECQ1 inh inconclusive.
Screening O=C(N/N=C1/C(=O)c2cccc3cccc1c23)c1ccc(Cl)cc1 returned BLM helicase inh 10µM, APE1 inh inactive, JMJD2E inh inactive and RECQ1 inh inactive.
`c1ccc(N2CCN(c3nc4ccccc4n4nnnc34)CC2)cc1` gave L3MBTL1 block 3.5µM, BLM helicase inh inactive, TDP1 inh inactive, APE1 inh inactive, JMJD2E inh inconclusive and RECQ1 inh inactive.
For CCOC(=O)CN1C(=O)N[C@H](c2ccc(Br)cc2)C(C(C)=O)=C1C the results were L3MBTL1 block inactive, BLM helicase inh inactive, TDP1 inh inactive, APE1 inh 32µM, JMJD2E inh inactive and RECQ1 inh inactive.

High-throughput results as filed in PubChem.
